This is a sample that favours compounds with a hit; in the whole collection about 12% have one here.
Pf growth 96h = P. falciparum growth inhibition at 96 hour, primary screen for plastid delayed-death inhibitors; P. falciparum luciferase reporter growth, 96 h; Potency, µM (titrated, usually from 28.7 µM), actives largely listed as inhibitors; 320,000 compounds, 6.9% hits; AID 504834
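Infected RBCs, 2% Hct / 0.05% parasitemia final; luciferase-reporter P. falciparum; cpd 96 h, 37 C, 5% CO2; luciferase detection reagent; luminescence.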
NS1 function inh = inhibitors of influenza NS1 protein function | Potency, µM (series often up to 46.1 µM) | 270,000 compounds, 0.4% hits; calls by dose curve; further: actives are rising curves; nearly all actives have a fitted effect of over 50% in size
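Read-out: OD600 growth recovery of NS1-expressing budding yeast. Cells grown overnight at 30C in -URA glucose medium, washed, resuspended and diluted 1:100 in 2% galactose assay medium, pH 6.0. Same strain lacking NS1 served as positive control.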
HCV inhibitor = inhibitors of hepatitis C virus infection; Huh7.5.1 HCVcc-Cre infection, luciferase reporter, 44 h; Potency, µM (doses to about 41.8 µM), hits mostly inhibitors; 340,000 compounds, 3.4% hits; AID 651820
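Reporter virus HCVcc-Cre (~0.5 moi) infects cells exposed to compound; seeding density 1,000 cells/well with 4 h settling beforehand. Luminescence, 15 sec read, taken 44 h post-infection following a 15 min RT substrate incubation.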
Pf growth 48h = inhibits P. falciparum growth in the first generation, 48 h | 310,000 compounds, 5.9% hits | P. falciparum luciferase growth in erythrocytes, 48 h | Potency, µM (top dose mostly 28.7 µM), actives largely listed as inhibitors
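First compound was added to culture medium, then infected red cells at 0.1% parasitemia and 2% hematocrit (final). After incubation at 37 C under 5% CO2, luciferase detection reagent was dispensed and light output recorded.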
AMA1-RON2 inh = disrupts binding of P. falciparum AMA1 to RON2; AlphaScreen AMA1-biotinylated RON2 peptide binding; Potency, µM (titrated, usually from 58.2 µM), usual class: inhibitors; 360,000 compounds, 0.2% hits; AID 720542; further: nearly all actives have a fitted effect of over 45% in size
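AMA1 (3D7) with his tag at 25 nM final met compounds first, then biotinylated RON2 peptide at 25 nM; detection used donor plus acceptor beads, 10 µg/mL apiece, read by AlphaScreen after 30 min at room temperature.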
SARS PLpro yeast = SARS-CoV PLP inhibition in yeast | S. cerevisiae expressing SARS-CoV PLpro, growth rescue | Potency, µM (top dose mostly 32.9 µM), actives largely listed as activators | 330,000 compounds, 0.19% hits | AID 485353; calls by dose curve; further: nearly all actives have a fitted effect of over 55% in size
A number is an active result; i = inactive; ? = inconclusive; nt = no result shown; [ ] = remark or other dose. Unless noted, the call rests on the fitted dose curve; in most records, active means well fitted curve in the direction sought with a large enough effect; inconclusive means small, poorly fitted or top-dose-only effect, or another doubt; inactive means no such curve, though single readings can be large; an effect the other way counts as inactive or inconclusive.

SMILES	Pf growth 96h	NS1 function inh	HCV inhibitor	Pf growth 48h	AMA1-RON2 inh	SARS PLpro yeast
COc1ccc(CC(NC(C)=O)C(=O)NC2CCN(S(=O)(=O)c3cccc4ccccc34)CC2)cc1OC (stereo unspecified)	13µM	i	?	nt	i	i
COc1ccc(CN2CCN(S(=O)(=O)c3ccc(NC(C)=O)cc3)CC2)cc1OC	10µM	i	i	?	?	i
O=C(Cn1cc[n+](CC(=O)c2ccccc2)c1)c1ccccc1	?	?	i	1µM	i	i
CCSc1nnc(-c2cccc(S(=O)(=O)N(CC)CC)c2)n1Cc1ccccc1	i	i	i	15µM	i	i
Cc1cnc(C(=O)OCC(=O)Nc2c(Cl)cc(Cl)cc2Cl)cn1	i	nt	i	i	i	i
CC(C)C(=O)N1CCN(c2ccccc2NC(=O)Cc2ccc(Cl)cc2)CC1	i[5.75 µM]	i	?	13µM	i	i
CCCC(=O)C1=C(O)C(C(=O)OC)C(C)(C)CC1=Nc1ccccc1 (stereo unspecified)	i	i	i	4.1µM	i	i
CC1CN(S(=O)(=O)c2cccc(C(=O)Nc3ccc(S(=O)(=O)NC4=NCCCCC4)cc3)c2)CC(C)O1 (stereo unspecified)	?	nt	i	13µM	i	nt
O=C(COc1ccccc1)N=C1SC2CS(=O)(=O)CC2N1Cc1ccccc1 (stereo unspecified)	13µM	i	i	?	i	?
CCOC(=O)N1CCN(c2nc(N(c3ccccc3)c3ccccc3)nc(-n3ccnc3)n2)CC1	?	i	nt	?	nt	i
CCCOc1ccc(NCC(=O)Nc2ccc(C)cc2C)cc1	?	i	i	i	i	i
COc1cc(/C=N/Nc2cc(C)nc(N)n2)ccc1O	?	i	i	i[0.00184 µM]	i	i
CCOc1ccc(OCC)c(NC(=O)CN(c2ccc(C)cc2)S(=O)(=O)c2c(C)noc2C)c1	i	i	?	nt	i	i
O=S(=O)(c1ccc(F)cc1)n1ccc(-c2cccc(OCc3ccc(Cl)cc3Cl)c2)n1	0.15µM	?	i	?	i	i
C[N+]1(CCCOC(=O)C2(c3ccccc3)CCCC2)CCOCC1	?	i	i	12µM	i	i
C=C1[C@@H](C)C2[C@H](Cc3ccccc3)NC(=O)[C@]23OC(=O)CC[C@H](O)CCC[C@H](C)C/C=C/[C@H]3[C@@H]1O (stereo partly specified)	0.37µM	i	nt	0.93µM	nt	i
OCCCN=C1CCCCC1	nt	i	nt	nt	nt	nt
Cc1nn2c3c(cnc2c1-c1ccccc1)C(=O)CC(c1ccco1)C3 (stereo unspecified)	nt	i	i	1.5µM	i	i
CCCCCCCn1c2c(c(=N)c3ccccc31)CCC2	i	i	1.78µM	0.928µM	i	i
CC(C)(C)c1nnc2cccc(Cl)n12	i[1.15 µM]	i	i	i	i	i
COc1ccc(OC)c(-n2c(CNC3CCN(Cc4ccccc4)CC3)nc3ccccc3c2=O)c1	11.7µM	i	i	nt	i	i
COc1ccc(N(CC2CO2)S(=O)(=O)c2ccc(C)cc2)cc1 (stereo unspecified)	i	i	i	i	i	i
COc1ccccc1C(=O)NC(=S)Nc1ccccc1N1CCCC1	3.7µM	i	nt	i	nt	i
COc1ccc(C(CNC(=O)c2ccc(S(=O)(=O)N3CCOCC3)cc2)N2CCCCC2)cc1 (stereo unspecified)	i	i	i	?	i	i
CC(C)(C)OC(=O)N1CCC2(CC1)Oc1ccc(Cl)cc1C(=O)C21CC(c2ccc(Cl)cc2)=NO1 (stereo unspecified)	nt	nt	i	nt	i	nt
CC(C(N)=O)N1C(=O)NC2(CCCc3ccccc32)C1=O (stereo unspecified)	i	i	i	i	i	i
NC(=O)CCC1NC(=O)C(Cc2ccccc2)NC(=O)C(Cc2ccc(O)cc2)NC(=O)CCSSCC(C(=O)N2CCCC2C(=O)NC(CCCN=C(N)N)C(=O)NCC(N)=O)NC(=O)C(CC(N)=O)NC1=O (stereo unspecified)	i	nt	nt	i	nt	nt
Cc1ccc(S(=O)(=O)N2CCN(c3nccnc3C#N)CC2)cc1	i	i	i	i	i	i
COc1cc2c(c(Br)c1N)-c1cc(Br)c(N)cc1C2=O	nt	nt	nt	nt	i	nt

Screening data from PubChem BioAssay.
